Results from the supplement of paper PMC6555819.

Assays:
Assay in all cases: PBM binding z-score (relative to random genomic background probes); higher = stronger binding; sequences stand for … in GC…GCGATTGACAGCGTAGAATGAAGG
[1] = test system: RARb homodimer (NR concentration 270 nM)
In short: (§1)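 Binding z-scores were set against random background probes. The data came from custom Agilent 4×180K protein-binding microarrays carrying double-stranded probes with 34-nt variable regions, incubated 1 h with ligand-free nuclear receptor dimers. Partner-specific antibodies detected binding, and scanned fluorescence was regression-normalized.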

[2] = test system: RARg:RXRa (NR concentration 270 nM, RXRa partner concentration 90 nM)
In short: as §1

[3] = test system: RARg homodimer (NR concentration 270 nM)
In short: as §1

[4] = test system: RXRa DBDmut IVT, anti-RXR (DBD mutation: RXRa K156A/R161A, NR concentration 90 nM)
In short: as §1

[5] = test system: RXRa homodimer (NR concentration 180 nM)
In short: as §1

[6] = test system: THRa:RXRa (NR concentration 90 nM, RXRa partner concentration 90 nM)
In short: as §1

[7] = test system: THRa homodimer (NR concentration 90 nM)
In short: as §1

[8] = test system: VDR:RXRa (NR concentration 270 nM, RXRa partner concentration 90 nM)
In short: as §1

[9] = test system: VDR homodimer (NR concentration 270 nM)
In short: as §1

Sequence	PBM binding z-score [1]	PBM binding z-score [2]	PBM binding z-score [3]	PBM binding z-score [4]	PBM binding z-score [5]	PBM binding z-score [6]	PBM binding z-score [7]	PBM binding z-score [8]	PBM binding z-score [9]
AGAATGAGGTTAAGATCACGGAAACAGAATACAT	0.84	2.33	1.81	0.924	2.92	2.47	0.742	1.41	0.686
ACCTCTAGGTAAAGTTCAGTGAAAGATCGATAGA	2.27	1.59	2.19	1.47	0.983	0.866	-0.127	0.835	1.51
ATATGTAGGTTAAGGGTCAATCAGGTTGGTTCGC	3.94	4.94	3.82	1.7	5.96	3.45	1.54	5.61	3.33
CCGACTCGGGCATAAGGTTACCATAAGCCAGCCC	1.44	1.47	0.909	-0.288	0.905	2.09	0.96	-0.121	-0.223
CCCACTGGGGCAAGGTTACCATAACGCACAGCCA	1.4	1.18	1.2	-1.3	1.09	1.23	0.178	0.132	-0.227
ATCTCTAGGTAAAGTTGAGTGAAAGATCGATAGA	-0.112	0.406	0.593	-0.00419	0.495	0.689	-0.246	0.152	0.103
TAGCCTAGGTTATTGGGCCAGTATAGTACGCATC	0.536	0.395	0.586	-0.294	0.452	0.29	-0.377	-0.034	-0.529
CAGCCTAGGACAGGGCCAGTATAGGAGGAACGTT	-0.1	-0.205	0.0959	-0.669	-0.283	0.127	-0.164	-0.833	-0.467
GCTTATAGATCAAGGTTAAGAAAGACTAAGCTAA	0.33	0.377	0.552	0.345	0.835	1.32	0.0443	0.244	-0.265
CCTACTGGGCCAAGGTCACTGATCAGTCAAAGCA	3.91	4.17	4.29	0.302	3.92	3.6	2.65	2.92	2
GCTGGTAGATCAAGGTTAAGAAAGACTAAGCTAA	0.171	0.216	0.368	-0.116	0.692	1.36	-0.209	0.201	-0.133
CGAACTAGGTCAGAACAGGACACTGAAGGATGAT	2.12	2.35	3.35	0.629	1.37	4.03	0.473	1.14	0.123
ACAGACAGGTGATGAAGGTAACTTAGGCTATCAT	0.348	0.286	0.467	-0.093	0.298	0.532	0.0402	0.0593	0.0918
CTCGAAAGGTCGTGCGCAGGTGAGTATACCAAAC	2.93	5.81	3.83	1.76	5.1	3.58	0.11	3.64	0.912
CCTGCTAGGTCATGTTCAGCTAATCTACAGTATG	2.65	3.26	3.95	2.42	2.13	2.51	1.08	1.48	0.754
TGAATGAGGTTAATGATCAGGGAACGTGGCGTCG	0.436	1.4	1.07	0.589	1.67	1.97	0.6	0.633	0.544
AGTCAAAGTTCATCTAGGTAACGGAAGATATGCT	4.04	5.6	6.13	4.58	4.85	3.33	0.388	4.95	5.59
TCAGACAGGTGAAAGTAACTCAGGTACGCAGTCG	0.326	0.474	0.598	1.01	0.974	0.472	-0.0578	0.591	-0.0124
GCTAGCAGGCCATTGGGGTCACTCAATGACGGGC	3.44	3.98	3.1	0.8	4.7	3.84	2.39	6.04	4.55
TCTTGCAGATCAATAGAGGTTAAGAAAGTGCGCT	1.01	0.797	0.305	0.292	1.37	2.42	-0.532	1.79	-0.0844
TCTTGTAGATCAAGAGGAGGTTAAGAAAGATCGA	0.486	0.616	0.204	0.251	0.72	0.611	-0.142	0.632	-0.158
TAGCCTAGGTCATGGGCAAGTATACCACGCGAAC	3.17	4.22	4.58	0.0807	3.44	3.34	1.26	2.13	0.341
CCTTACGGGTCACTGACAGGTAATAGCATTTGGA	2.83	5.08	4.26	1.55	4.7	2.64	0.085	3.17	0.456
TCGAGTACGTTACCAATGGGGCATTCAGCTTTCT	0.0384	-0.336	-0.335	3.13	-0.358	-0.315	-0.201	0.458	1.2
CCGACTGGGGCAAGGTTCCCATAACGCACAGCCA	0.27	0.259	0.433	-0.627	0.314	-0.0449	-0.119	-0.47	-0.153
ATCTCTAGGTATAAGTTCAGTGAATCCCGAGGAT	1.42	1.17	1.31	0.993	0.674	0.824	0.567	0.837	2.79

Sequence	PBM binding z-score [1]	PBM binding z-score [2]	PBM binding z-score [3]	PBM binding z-score [4]	PBM binding z-score [5]	PBM binding z-score [6]	PBM binding z-score [7]	PBM binding z-score [8]	PBM binding z-score [9]
TTACCAAGGTGAGCTGAGGTCGTAGATCCAACTC	1.66	1.5	1.13	-0.577	1.72	4.78	1.9	3.45	0.82
AGTCAAAGTTCAGGACTAGGTAACGTAAAGCACG	2.93	4.32	4.99	2.87	2.92	2.51	0.371	2.4	1.94
CCTAGCAGGCCAGGGTCACGCAAGCATTTCGCTT	3.51	4.73	3.74	0.0811	5.81	3.6	1.62	3.95	1.53
CCTGCTAGGCCATGGTCAGCTAATCTACAGTATG	0.329	-0.00744	0.586	0.152	-0.245	-0.0916	-0.719	-0.543	-0.711
GCTAGTAGATCAAGGTTAAGAAAGACTAAGCTAA	0.204	0.392	0.168	-0.105	0.832	1.01	-0.473	-0.00199	-0.442
GCAGACGGGTGAAACGCAGGTAACTCAGGGTGGC	-0.28	0.482	-0.283	-1.07	0.49	1.3	-0.706	-0.555	-0.68
AGAACGAGGTTATTAAGATCAGGGAATTGCGGTC	0.861	0.912	0.734	1.68	1.82	1.65	0.227	2.38	1.33
CCGAGTAGGTTATGCGGCATTCAGGCAACGGTGA	0.275	0.0373	-0.0255	-0.0566	0.274	-0.034	0.263	-0.251	-0.167
CCTTGCGGGTCACGAGGTTATAGCACGACGAGCG	3.64	5.78	5.02	1.62	6.53	3.68	1.34	4.93	1.93
AGAATGAGGTTATACATAGATCAGGGAAGAAAGT	0.905	2.03	1.38	1.27	2.42	2.19	0.855	1.5	1.24
AGTCAAAGTTCAGGACGAGGTAACGTATAGCACG	3.26	4.94	4.94	3.22	3.15	3.88	1.73	3.14	2.37
TCATATAGGTAAATGCTAGGTGAAAATCCGATCT	0.208	0.578	0.633	1.54	0.795	1.24	0.427	0.793	0.374
ATATGTAGGTGACATCCGGGTCATTCAGGCTATG	2.79	3.31	1.95	0.715	3.03	3.53	2.11	4	2.66
CAACCTAGGTCAAGGTCAAAGTCGGTTTGTGCCA	5.28	6.18	6.82	2.98	6	4.3	3.92	5.45	4.12
TAGCCTAGGTCCTTGGGCCAGTATAGTACGCATC	-0.937	-0.412	-0.296	-1.27	-0.549	-0.732	-1.37	-0.897	-1.06
CCTACTGGGCCTTCAGGTCATTGATATCAACGTT	2.18	1.13	1.39	-0.0421	0.791	3.15	3.23	1.45	1.64
TCATATAGCTAATACAGGTGAAAGTCGGCATCTA	-0.00242	0.298	0.338	1.09	0.758	0.42	-0.541	0.529	-0.107
AGAATCAGGTTAAGATCAGGGAAACAGAATACAT	0.909	0.705	0.926	0.172	0.786	1.45	0.772	0.3	0.415
ATATGTATGTTACATCCGGGTCATTCAGGCTATG	2.37	1.63	1.26	0.811	2.21	3.04	2.62	3.02	1.99
CCTTACGGGTCCCGAGGTTATAGCACGACGAGCG	0.515	0.416	0.388	-1.34	0.999	1.1	0.132	0.198	0.162
AGAACTAGGGCACGCTGAGTTGATAGCAGAGTAG	0.535	0.967	1.49	-0.125	0.504	0.309	-0.568	0.303	0.21
TCGAGTACGTTAGTCGGGGCATTCAGCCAACATA	0.0909	-0.237	-0.247	3.19	-0.238	-0.142	-0.507	0.707	1.51
TGGCCTAGGTCAGATCGGGCCAGTATACGCTATA	1.79	2.62	4.12	-0.787	1.19	3.53	-0.553	0.424	-0.622
CCTATTAGTTCACCATAAGGGCAACCGAAGCTCG	3.48	4.31	2.61	2.82	1.69	3.37	1.73	2.6	2.41
CTACCACGGTGAACAAGGTCGTTGATTACTATTC	1.3	0.591	0.651	1.04	0.823	1.93	1.4	3.47	2.12
GGCACGAGGGCAAGTTGATAGCAGAGTTTGATGG	1.6	1.91	2.12	2.06	1.17	1.23	0.0135	0.599	1.58
